This excerpt belongs to a sample that is enriched for hits.
Pf Dd2 growth = qHTS Primary assay for Inhibitors of Plasmodium falciparum Dd2 growth in vitro | Potency, µM (series often up to 28.9 µM), without a hit: top-dose activity, negative = inhibition, usual class: inhibitors | P. falciparum Dd2 growth, SYBR Green, 72 h | 120,000 compounds, 4.3% hits | AID 1347417, 2020; active = well fitted inhibition curve with a large enough effect;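 note: plate controls were DMSO vehicle for no effect and reference drug for full effect; nearly all actives have a fitted effect of over 65% in size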
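Infected erythrocytes (Dd2, 0.3% parasitemia, 2.5% hematocrit final) are added to compound in RPMI-1640/Albumax II medium, grown 72 h at 37C in low oxygen, then lysed with saponin/Triton-X containing SYBR Green and read by fluorescence.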
* = called active by the depositor; i = inactive; [ ] = dose if it differs, or a comment. Potency is the fitted concentration of half-maximal effect.

SMILES	Pf Dd2 growth
O=C(O)C1c2ccccc2C(=O)N(Cc2ccccc2)C12CCCC2 (stereo unspecified)	3%
Cc1cccc(OCC(=O)NC2CCc3nn(CC4CC4)c(=O)n3CC2)c1 (stereo unspecified)	-16%
CC(C)(C)CC(=O)N[C@H]1C[C@@H](Cc2cc(COc3ccccc3)on2)C1(C)C	i
CS(=O)(=O)N1CCC2(CCC(=O)N(CC3CCCO3)C2)CC1 (stereo unspecified)	-8%
CCS(=O)(=O)N1CCC(N2C(=O)C3(CCCC3)C2c2ccccc2)CC1 (stereo unspecified)	i
O=C(CS(=O)(=O)c1nc(-c2ccc(Cl)cc2)cn1-c1ccccc1)Nc1ccc(F)cc1F	-1%
O=C(Nc1ccc(Cl)cc1Cl)c1ccn2cncc2c1	-1%[44.1 µM]
CCCCOc1cccc(C(=O)N(Cc2cccs2)c2ccc(OC)cc2)c1	0.32µM*
Cc1ccc(NC(=O)[C@H](CSCc2ccccc2)N2Cc3ccccc3C2=O)cc1	i
COc1ccc(-c2cc(CC3(NC4CCCCC4)COC3)no2)cc1	i
Cc1noc([C@@H](C)NC(=O)COc2ccccc2)c1C(=O)O	-18%[44.1 µM]
Cc1cccc(OC[C@H]2C[C@@H](NCc3ccc(C)o3)[C@H](O)[C@@H]2O)n1	i
Cc1ccccc1-c1cc(-c2cn[nH]c2)c2cncn2c1	-26%[44.1 µM]
O=C1COCC2(CN1Cc1cccc(OC(F)(F)F)c1)CN(C(=O)c1cccs1)C2	i
CNC(=O)N1CCCCCCn2c(nnc2-c2ccc(F)cc2)CC1	-12%
CCNC(=O)N1CCc2cc(OC)c(OC)cc2C1CNC(=O)C1CC1 (stereo unspecified)	-5%
Cc1cccc(CNC(=O)CN2CC(C)Sc3ccccc32)c1 (stereo unspecified)	-10%
O=C1CCN(S(=O)(=O)c2ccccc2)CCCN(S(=O)(=O)c2ccc3c(c2)CCC3)CCN1	3.5µM*
CCOC(=O)c1ccc(OCC2c3cc(OC)c(OC)cc3CCN2C(=O)Cc2ccc(F)cc2)cc1 (stereo unspecified)	10µM*
CC(=O)NC1(C)CCN(Cc2ccc(-c3ccc4c(ccn4C)c3)cc2)C1 (stereo unspecified)	10µM*
COc1ccc(C(=O)NC[C@H]2O[C@H](Cc3cc(COc4ccccc4)on3)CC[C@@H]2O)cc1	-6%
CCn1cc(S(=O)(=O)c2ccc(OC)cc2)c(=O)c2cc(F)c(N3CCCCCC3)cc21	-24%
O=C(O)CC1(CC(=O)N[C@H]2CO[C@H]3[C@@H]2OC[C@@H]3n2nnnc2Oc2cccc(N3CCOCC3)c2)CCCC1	2%
Cc1nn(-c2ccccc2)c(C)c1[C@@H]1C=C[C@@H](NC(=O)c2ccco2)C1	10µM*
COc1ccc(/C=C\c2onc(C)c2S(=O)(=O)N2CCC(C(=O)Nc3cccc(C)c3C)CC2)cc1	2.8µM*
SMILES	Pf Dd2 growth
O=c1[nH]c2cccnc2n1C1CC1	-19%[44.1 µM]
Clc1ccc(-c2nc(C3CC3)nc3c2CCN(Cc2ccccc2)CC3)cc1	i
COCCNC(=O)c1cc(-c2ccccc2F)cc2c1OCCN2Cc1cccnc1	-8%[44.1 µM]
COCCn1c(=O)c2c(n1Cc1ccccc1)CN(C(=O)c1cc3ccccc3n1C)CC2	12%
COc1ccc(-c2nc(-c3nnn4c3COC(c3ccc(C)cc3)C4)no2)cc1F (stereo unspecified)	48%
COCCNC(=O)[C@@H]1C[C@H](Oc2ccccc2)CN1S(=O)(=O)Cc1ccccc1	-17%
O=C(NC1CC1)c1ccc2c(c1)OCCN(c1cccc(OC(F)(F)F)c1)C2	3.5µM*
Cc1nc2ccccc2n1CCc1nc2c3ccccc3nc(SCC(=O)Nc3ccc(C(C)C)cc3)n2n1	8.9µM*
O=C(CSc1nc2c([nH]c3ccccc32)c(=O)n1-c1ccccc1)Nc1ccc2c(c1)OCO2	11µM*
COc1ccc(CN2CCC3(CC2)CNc2ccccc2[S+](=O)([O-])N3)cc1	i
COC[C@@H]1CN(C(=O)c2ccccc2)C[C@H]1c1nc(C2CC2)no1	-14%
COc1ccc(C(=O)N2CCCN(c3cc(-c4ccc(F)cc4)[nH]n3)CC2)c(C)c1	i
O=S(=O)(c1ccc2nc(Nc3ccc(F)cc3)ccc2c1)N1CCCC1	i
CCc1noc([C@@H]2CC(F)(F)CN2C(=O)c2cc(C3CC3)[nH]n2)n1	21%
CNC(=O)NC[C@H]1CCN(Cc2ccccc2)C[C@H]1N(C)C	-2%
Cn1ccc2c(C(=O)NCc3cccnc3)nc(-c3cccnc3)cc21	26%[44.1 µM]
CCC(CC)NC(=O)c1cnc2cc(C)nn2c1	6%[44.1 µM]
COc1ccccc1N1CCN(C(=O)C2CC(=O)N(c3n[nH]c4cccc(F)c34)C2)CC1 (stereo unspecified)	7.1µM*
COCCn1c(=O)c2c(n1Cc1ccccc1)CN(Cc1ccc(C(C)C)cc1)CC2	-10%[44.1 µM]
COc1ccc(-c2cc(N3CCC(NC(=O)c4ccc(C)c(C)c4)C3)n[nH]2)cc1 (stereo unspecified)	-4%
COc1ccc(Nc2cc3c(cn2)NCCN(Cc2ccccc2)C3)cn1	i

Screening results: PubChem BioAssay, National Center for Advancing Translational Sciences (NCATS)
